Shown are actives, neighbours in structure and some others; about 0.93% of the full set was active somewhere.
TRb SRC2 PPI = disrupts binding of human TR beta to SRC2; TRbeta-SRC2 peptide binding, fluorescence polarization; receptor liganded with 1 µM T3; Potency, µM (top dose mostly 106 µM), hits mostly inhibitors; 0.065% of 280,000 active; active = well fitted inhibition curve with a large enough effect; inconclusive = small, poorly fitted or top-dose-only effect, or effect the other way; note: nearly all actives have a fitted effect of over 50% in size
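Read-out is fluorescence polarization (555 nm excitation, 632 nm emission) of a Texas Red SRC2 coactivator peptide; loss of signal reflects blocked binding to human TRb ligand-binding domain in the presence of 1 uM T3.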
Coupling enz = inhibits coupling enzyme system, counter-screen for aldolase hits; 0.67% of 290,000 active; coupling enzyme system counterscreen, AmpLite Red fluorescence; activity change, negative = inhibition, % at 58.2 µM, hits read low; AID 2472; in the data active = activity change below about -30%
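Fluorescence at 525 nm excitation and 598 nm emission measured inhibition of the coupled detection system without aldolase. Compounds (at 57.5 uM final) were preincubated 10 min at room temperature with coupling enzyme reagent before a 20 min substrate/AmpLite Red step.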
RGS12 GoLoco inh = inhibitors of human Gai1-RGS12 GoLoco interaction (red fluorophore). P63096. Gai1:RGS12 GoLoco peptide FP, rhodamine, 10 min. Potency, µM (highest dose often 61.6 µM), most hits filed as inhibitors. 0.44% of 230,000 active. AID 880; active = well fitted inhibition curve with a large enough effect, not every such curve was filed as active; inactive = no such curve, though single readings can be large or run the other way; note: nearly all actives have a fitted effect of over 30% in size
Target sequence (P63096 whole entry, looked up): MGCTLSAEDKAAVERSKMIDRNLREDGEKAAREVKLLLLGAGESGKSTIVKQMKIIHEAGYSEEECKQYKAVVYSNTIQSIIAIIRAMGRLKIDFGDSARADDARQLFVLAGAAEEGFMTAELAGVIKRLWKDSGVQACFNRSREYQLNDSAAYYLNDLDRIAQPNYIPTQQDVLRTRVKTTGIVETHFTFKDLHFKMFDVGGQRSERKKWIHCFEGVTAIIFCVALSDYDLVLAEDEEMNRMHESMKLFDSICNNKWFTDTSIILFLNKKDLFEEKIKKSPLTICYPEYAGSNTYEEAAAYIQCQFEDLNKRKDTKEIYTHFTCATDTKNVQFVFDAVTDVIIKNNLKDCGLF
TexasRed fluor = counter-screen for TRb-SRC2 inhibitors: fluorescence interference; AID 1479; 0.29% of 280,000 active; TRb/SRC2 Texas Red total fluorescence interference; Potency, µM (titrated, usually from 106 µM); active = well fitted curve in either direction with a large enough effect; inconclusive = small, poorly fitted or top-dose-only effect
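Human TRb ligand-binding domain at 0.6 uM with 20 nM Texas Red SRC2 peptide in Tris buffer containing 1 uM T3 and 5% DMSO, incubated with compound 5 h at ambient temperature. Total fluorescence (555/632 nm) calculated as parallel + 2 × perpendicular.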
Numbers stand for hits; . = inactive; ? = inconclusive; / = not tested or not shown; ! = not confirmed by another sample; [ ] = another dose, or the depositor's remark.

SMILES | TRb SRC2 PPI | Coupling enz | RGS12 GoLoco inh | TexasRed fluor
Nc1c(C(=O)Nc2nc3ccccc3s2)sc2nc(-c3cccs3)ccc12 | ? | . | . | 32µM[quencher]
COC(=O)c1ccc2c(c1)nc(C)n2CCO | . | . | . | .
CCOC(=O)c1c(-c2ccccc2)csc1NC(=O)c1cc(-c2cccc(OC)c2)on1 | . | / | / | .
COc1ccc(B(O)O)cc1 | . | . | . | .
CCSc1ncc(Cl)c(C(=O)Nc2nc3ccc(OC)cc3s2)n1 | ? | / | / | 2.5µM[quencher]
O=C(Nc1ncc([N+](=O)[O-])s1)c1ccc2c(c1)OCO2 | / | -32 | / | /
CC(C)n1c(=O)c2oc3ccccc3c2n(CC(=O)Nc2ccccc2Cl)c1=O | . | / | / | .
CC(C)(C)c1cc[n+](/C(C(=S)NC2CC2)=C(/[O-])c2ccc(Cl)s2)cc1 | . | -43.9 | . | .
CC(=O)c1ccc(NC(=O)c2nc(-c3ccc(Cl)cc3)n3c2CCCCC3)cc1 | . | / | / | .
O=C(NCCCN1CCOCC1)c1sc2cc([N+](=O)[O-])ccc2c1Cl | . | -60 | . | .
COc1ccc(N2CCC(CNC(=O)Nc3ccc(C)c(C)c3)C2)cc1 (configuration not stated) | . | . | . | .
CC/C(=C(\c1ccccc1)c1ccc(OCCN(C)C)cc1)c1ccc(O)cc1 | . | / | . | .
Cc1ccc(C)c(NC(=S)/C(=C(\[O-])c2ccc(Cl)s2)[n+]2ccccc2)c1 | . | -40.3 | . | .
CCN(CC)S(=O)(=O)c1ccc2c(c1)c(=O)c(C(=O)N1CCN(c3ccc(F)cc3)CC1)cn2C | . | / | / | .
CCCCN(CCCC)CCNC(=O)Cn1nc(CC)n2c(cc3sc(C)cc32)c1=O | . | / | / | .
O=[N+]([O-])c1ccc(O)c(C=Nc2ccc3oc(Cc4ccc(Cl)cc4)nc3c2)c1 | . | -35 | . | .
S=C1N[C@H](c2ccccc2)N[C@H](c2ccccc2)S1 | / | / | .[14.2 µM] | /
CC(=O)N1CCN(C2=Nc3cccc4cccc2c34)CC1 | ? | -47.3 | . | .
CCN1CCN(C(=O)Cn2c(-c3cccs3)cc3ccccc32)CC1 | . | / | / | .
O=C(O)c1c2c(nc3ccccc13)/C(=C/c1ccc(O)cc1)CC2 | . | . | . | .
CN(Cc1ccccc1)C1=CC(=[N+]2CCCCC2)CC(C)(C)C1 | . | . | . | .
C/C(=C\C(=O)OCCCCCCCCC(=O)O)C[C@@H]1OCC(C[C@H]2O[C@H]2[C@@H](C)[C@H](C)O)[C@@H](O)[C@H]1O (some centres not stated) | . | . | / | .
CCOC(=O)C1=NO[C@@]2(C=C(Br)C3(OCCCO3)[C@H]3O[C@H]32)C1 | .[11.2 µM] | . | / | .[11.2 µM]
N#C/C(=C1\C(=O)Nc2c(Cl)cc(Cl)cc21)c1nnc2n1CCCCC2 | ? | -37.7 | . | .
CC(C)N1CC2=C(OC(N)=C(C#N)C2c2cccnc2)/C(=C/c2cccnc2)C1 (configuration not stated) | 44.7µM | . | . | 44.7µM[fluorescent]
SMILES | TRb SRC2 PPI | Coupling enz | RGS12 GoLoco inh | TexasRed fluor
CCOC(=O)c1ccc2c(c1)n(CC)c(/C=C/N(C)c1ccccc1)[n+]2CC | . | . | 1.6µM | .
S=C(Nc1ccc2nccnc2c1)N1CCOCC1 | . | -34 | . | .
CCC(=O)Nc1cc2c(cc1C(=O)c1ccccc1)OCCO2 | ? | . | . | 28µM[fluorescent]
COc1ccc(C(=O)Cc2nnc(C)s2)c(OC)c1 | . | -33.7 | . | .
O=C(CSc1nc2cc3ccccc3cc2[nH]1)Nc1cccc(C(F)(F)F)c1 | . | / | / | .
CO[Si](OC)(OC)c1ccccc1 | . | / | / | .
CCCCCOc1ccc(/C=c2\sc3nc(=O)c(-c4ccccc4)nn3c2=O)cc1OC | . | . | . | .
CCCc1[nH]nc2c1C(c1cc(OC)cc(OC)c1)C(C#N)=C(N)O2 (configuration not stated) | . | . | . | .
CCOC(=O)c1nn(-c2ccc(C)cc2)c(=O)c2c(N)scc12 | . | -55 | . | .
COC(=O)C1=C(C)NC(C)=C(C(=O)OC)C1c1ccccc1[N+](=O)[O-] | . | -77.9! | . | .
Cc1cccc(C)c1NC(=O)CN(C)S(=O)(=O)c1ccc2[nH]c3c(c2c1)CCCC3 | . | / | / | 22.4µM[quencher]
CC(=O)N=Cc1c(C)c(C#N)c(=O)n(C)c1O | . | -51 | . | .
CC(=O)C1=C(c2ccc(Br)cc2)C(=O)c2ccccc2C1=O | . | -70 | . | .
COc1cccc(-c2ccc3c(N)c(C(=O)NCc4ccc(Cl)cc4)sc3n2)c1 | . | / | / | .
Cc1ccc(-n2nc(C(=O)N(C)c3ccccc3Cl)c3c4ccccc4n(C)c3c2=O)cc1 | . | / | / | .
CCCCOC(=O)CC(CC(=O)OCCCC)(OC(C)=O)C(=O)OCCCC | . | / | / | .

Compound activity deposited in PubChem BioAssay by National Center for Advancing Translational Sciences (NCATS).
